Results from PubChem BioAssay (NCI).
Compounds without any hit were thinned out: in the full panel of roughly 79,000, 15% have a hit. Active and inactive are the calls of the source. Rule as the data show it: active = growth inhibition above about 70%; inactive = the rest.

Assay: NCI Yeast Anticancer Drug Screen. Data for the bub3 strain (AID 167)
Conditions: S. cerevisiae bub3 mutant strain, hits give high values
Experimental: Growth inhibition of yeast strains with defined genetic alterations is measured as a screen for potential anti-cancer activity. Selected strains with alterations in DNA damage repair or cell cycle control were exposed to compounds and growth inhibition was measured relative to vehicle treated controls. The strain used in this assay is bub3

[1] = at 5.0 µM (retest, dose inferred, filed as 0.5)
[2] = at 50.0 µM (retest, dose inferred, filed as 5.0)

Measured: growth inhibition

CCN(CC)CCCNc1ccc([N+](=O)[O-])c2nc3ccc(OC)cc3c(NCCCN(CC)CC)c12
inactive: at 1.2 µM -6% | at 3.7 µM -7% | [1] 14% | at 11.0 µM -7% | at 33.0 µM -6% | [2] 6% | at 50.0 µM 13.4% | at 100.0 µM -4%

CCCCCCNCCCNc1c2ccccc2nc2cccc([N+](=O)[O-])c12
inactive: at 1.2 µM -10% | at 3.7 µM -16% | [1] -42% | at 11.0 µM -12% | at 33.0 µM 15% | at 50.0 µM 43.9%
active: [2] 98% | at 100.0 µM 98%

O=C1c2cccc3cccc(c23)C(=O)N1CCNCCN1C(=O)c2cccc3cccc(c23)C1=O
inactive: at 1.2 µM 0% | at 3.7 µM 1% | [1] 2% | at 11.0 µM -2% | at 33.0 µM -4% | [2] 1% | at 50.0 µM 0.65% | at 100.0 µM -3%

Cc1ccc([N+](=O)[O-])c2c(NCCC[N+](C)(C)[O-])c3ccccc3nc12
inactive: at 1.2 µM -11% | at 3.7 µM -4% | [1] -22% | at 11.0 µM -20% | at 33.0 µM -13% | [2] 3% | at 50.0 µM -36% | at 100.0 µM -17%

CCCCCCCCCC(=O)N(CCC)CCC
inactive: at 1.2 µM -29% | at 3.7 µM -27% | [1] -7% | at 11.0 µM -37% | at 33.0 µM 67%
active: [2] 73% | at 50.0 µM 92% | at 100.0 µM 97%
